Where “and” joins values, the source holds several entries; their conditions need not be identical. Equal entries are not always repeated. Records with an inconclusive call do not appear. The source holds several records for some structures; these can differ, active in one and inactive in another. Calls of active or inactive are those of the source. How the source made its calls, unless noted: active means hit-call score of the fitted dose curve at least 0.9, where 1 is the maximum; inactive means score below 0.9.
How the values were obtained:
[1] = molecular target: Retinoic acid receptor RXR-alpha (Homo sapiens) (UniProt P19793); test: OT_NURR1_NURR1RXRa_0480: Odyssey Thera (OT) 8-hour HEK293T Protein Complementation Assay for Nurr1/retinoid X receptor (RXR) (AID 2283385; active means hit-call score of the fitted dose curve at least 0.9, where 1 is the maximum)
Procedure, shortened: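 Interaction of bait and prey reconstitutes a functional reporter, whose fluorescence was measured in HEK293T cells dosed with compound for 8 hours. Signal gain relative to DMSO defined the single endpoint.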

[2] = molecular target: Retinoic acid receptor RXR-alpha (Homo sapiens) (UniProt P19793); test: OT_NURR1_NURR1RXRa_1440: Odyssey Thera (OT) 24-hour HEK293T Protein Complementation Assay for Nurr1/retinoid X receptor (RXR) (AID 2283386; active means hit-call score of the fitted dose curve at least 0.9, where 1 is the maximum)
Procedure, shortened: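 Steps: fragment-tagged Nurr1 and RXRα expressed in HEK293T; compounds added; after 24 h, complemented reporter quantified by fluorescence intensity; signal increase over DMSO fitted as the single endpoint.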

[3] = molecular target: Peroxisome proliferator-activated receptor gamma (Homo sapiens) (UniProt P37231); test: OT_PPARg_PPARgSRC1_0480: Odyssey Thera (OT) 8-hour Protein-Complementation Assay for Peroxisome Proliferator-activated Receptor Gamma / SRC-1 Co-activator (AID 2283387; active means hit-call score of the fitted dose curve at least 0.9, where 1 is the maximum;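 further: nuclear to cytoplasmic split Venus YFP fluorescence ratio reporting PPARg SRC-1 interaction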)
Procedure, shortened: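 Split-YFP (IFP1/IFP2) PPARg/SRC-1 reporter, HEK293T, 37 °C, 5% CO2; 8 h compound; formaldehyde fix + Draq5; high-content imaging, N/C ratio, ≥350 cells/image, positive direction vs DMSO.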

[4] = molecular target: Peroxisome proliferator-activated receptor gamma (Homo sapiens) (UniProt P37231); test: OT_PPARg_PPARgSRC1_1440: Odyssey Thera (OT) 24-hour Protein-Complementation Assay for Peroxisome Proliferator-activated Receptor Gamma/ SRC-1 Co-activator (AID 2283388; active means hit-call score of the fitted dose curve at least 0.9, where 1 is the maximum;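 further: nuclear to cytoplasmic ratio of reconstituted Venus YFP fluorescence in fixed imaged cells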)
Procedure, shortened: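 Protein-fragment complementation between PPARg and coactivator SRC-1 was measured by fluorescence imaging in transiently transfected HEK293T cells after 24 h treatment. Signal was quantified as N/C ratio in the 488 nm channel, with DMSO as negative control.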

[5] = read-out: Tumor necrosis factor receptor superfamily member 6 (Homo sapiens) (UniProt P25445); test: LTEA_HepaRG_FAS: Life Technologies and Expression Analysis (LTEA) Assay for Fas cell surface death receptor (FAS) using HepaRG (AID 2283447); settings: mRNA level, 48 h; actives raise or lower the signal
Procedure, shortened: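 Differentiated human HepaRG cells, pre-cultured 48 h, were exposed in duplicate for 48 h to 8-point half-log concentrations (top 100 uM, 0.5% DMSO) in serum-free induction medium; FAS mRNA measured by qRT-PCR, normalized to ACTB/GAPDH/POLR2A, bidirectional fit versus DMSO.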

[6] = read-out: Fatty acid synthase (Homo sapiens) (UniProt P49327); test: LTEA_HepaRG_FASN: Life Technologies and Expression Analysis (LTEA) Assay for Fatty Acid Synthase (FASN) using HepaRG (AID 2283448); settings: mRNA level, 48 h; actives raise or lower the signal
Procedure, shortened: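 Cells were plated, cultured 48 h, switched to serum-free induction medium, then dosed in duplicate (max 100 uM, half-log dilutions, 0.5% DMSO) for 48 h. RNA was then isolated and FASN quantified by qRT-PCR.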

[7] = read-out: Cyclin D2 (CCND2), CCND2 (gene 894); test: LTEA_HepaRG_CCND2: Life Technologies and Expression Analysis (LTEA) Assay for Cyclin D2 (CCND2) using HepaRG (AID 2283449); settings: mRNA level, 48 h; actives raise or lower the signal;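 further: CCND2 transcript measured by TaqMan qRT-PCR and normalised to three housekeeping genes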
Procedure, shortened: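 In this HepaRG study, an eight-point concentration series (max 100 uM, 0.5% DMSO) is applied for 48 h. CCND2 mRNA change is derived by qRT-PCR normalised to ACTB, GAPDH and POLR2A.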

[8] = read-out: Cyclin Dependent Kinase Inhibitor 1A (CDKN1A), CDKN1A (gene 1026); test: LTEA_HepaRG_CDKN1A: Life Technologies and Expression Analysis (LTEA) Assay for Cyclin Dependent Kinase Inhibitor 1A (CDKN1A) using HepaRG (AID 2283450); settings: mRNA level, 48 h; actives raise or lower the signal
Procedure, shortened: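 Read-out is CDKN1A mRNA by TaqMan qRT-PCR, normalized to three housekeeping genes and fitted in both directions against the DMSO baseline. Human HepaRG cells were treated 48 h with test chemicals up to 100 uM in half-log steps, 0.5% DMSO.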

[9] = read-out: Cyclin D1 (CCND1), CCND1 (gene 595); test: LTEA_HepaRG_CCND1: Life Technologies and Expression Analysis (LTEA) Assay for Cyclin D1 (CCND1) using HepaRG (AID 2283451); settings: mRNA level, 48 h; actives raise or lower the signal;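 on AC50: TaqMan qRT-PCR transcript level normalised to ACTB GAPDH and POLR2A housekeeping genes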
Procedure, shortened: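 HepaRG plated 48 h, medium switched to serum-free induction medium, chemicals added in duplicate (top 100 uM, half-log steps, 0.5% DMSO) for 48 h, cells lysed, RNA measured by TaqMan qRT-PCR.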

[10] = read-out: catalase (CAT), CAT (gene 847); test: LTEA_HepaRG_CAT: Life Technologies and Expression Analysis (LTEA) Assay for catalase (CAT) using HepaRG (AID 2283452); settings: mRNA level, 48 h; actives raise or lower the signal;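 on AC50: TaqMan qRT-PCR signal normalized to ACTB GAPDH and POLR2A housekeeping genes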
Procedure, shortened: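 Differentiated HepaRG cells in serum-free induction medium were dosed 48 h in duplicate, eight half-log concentrations from 100 uM in 0.5% DMSO. Transcript measured by TaqMan qRT-PCR, normalised to ACTB/GAPDH/POLR2A, fitted bidirectionally against DMSO.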

[11] = read-out: flavin-containing dimethylaniline monooxygenases 3 (FMO3), FMO3 (gene 2328); test: LTEA_HepaRG_FMO3: Life Technologies and Expression Analysis (LTEA) Assay for flavin-containing dimethylaniline monooxygenases 3 (FMO3) using HepaRG (AID 2283453); settings: mRNA level, 48 h; actives raise or lower the signal;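 on AC50: FMO3 transcript by TaqMan qRT-PCR normalized to ACTB GAPDH and POLR2A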
Procedure, shortened: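 FMO3 transcript quantified by TaqMan qRT-PCR against three housekeeping genes after 48 h chemical exposure of HepaRG cells. Eight-point half-log series, top 100 uM, 0.5% DMSO vehicle; phenobarbital 1mM induction control; up- or down-regulation fitted.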

[12] = CEETOX_H295R_OHPREG: CeeTox H295R High-throughput Steroidogenesis Assay for OH-Pregnenolone (OHPREG) (AID 2283434); settings: actives raise or lower the signal
Procedure, shortened: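 Readout: HPLC-MS/MS of 17alpha-hydroxypregnenolone in medium after 48 h chemical exposure of H295R cells pretreated with forskolin. Values fitted bidirectionally relative to DMSO; chemicals reducing viability to 20–70% were retested after 10-fold dilution.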

[13] = CEETOX_H295R_OHPROG: CeeTox H295R High-throughput Steroidogenesis Assay for OH-Progesterone (OHPROG) (AID 2283435); settings: actives raise or lower the signal;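 on AC50: human adrenal H295R cells primed 48 h with 10 µM forskolin; 17alpha-hydroxyprogesterone secreted into medium measured by HPLC-MS/MS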
Procedure, shortened: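 Steps: seed H295R cells and adhere overnight; stimulate with 10 uM forskolin for 48 h; replace with chemical-containing medium (0.1% DMSO) for 48 h; extract medium with MTBE; quantify 17alpha-hydroxyprogesterone by reverse-phase C18 HPLC-MS/MS against a 7-point curve.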

[14] = CEETOX_H295R_ESTRONE: CeeTox H295R High-throughput Steroidogenesis Assay for Estrone (AID 2283441); settings: actives raise or lower the signal;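 on AC50: human adrenal H295R cells prestimulated with forskolin for two days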
Procedure, shortened: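 Estrone secreted into medium quantified by LC-MS/MS after dansyl chloride derivatization, following 48 h chemical exposure (0.1% DMSO final) of forskolin-prestimulated (10 uM, 48 h) H295R cells; gain or loss fitted against DMSO; MTT viability in same wells.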

[15] = CEETOX_H295R_PROG: CeeTox H295R High-throughput Steroidogenesis Assay for Progesterone (PROG) (AID 2283442); settings: actives raise or lower the signal;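 on AC50: human H295R adrenal cells primed with 10 µM forskolin before dosing; progesterone secreted into medium by H295R cells measured by HPLC-MS/MS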
Procedure, shortened: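 Steps: seed H295R cells and let them adhere overnight; prime 48 h with 10 uM forskolin; dose with compound in DMSO at 0.1% final for 48 h; extract medium steroids with MTBE; measure progesterone by LC-MS/MS. MTT viability was run in the same wells.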

[16] = CEETOX_H295R_11DCORT: CeeTox H295R High-throughput Steroidogenesis Assay for 11-Deoxycortisol (11DCORT) (AID 2283432); settings: actives raise or lower the signal
Procedure, shortened: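 Steroidogenesis in human H295R cells: 48 h chemical exposure after forskolin priming, 11-deoxycortisol measured by LC-MS/MS.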

[17] = CEETOX_H295R_CORTIC: CeeTox H295R High-throughput Steroidogenesis Assay for Corticosterone (CORTIC) (AID 2283437); settings: actives raise or lower the signal;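 further: corticosterone secreted into medium quantified by mass spectrometry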
Procedure, shortened: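 Steps: seed H295R, adhere overnight; 10 uM forskolin 48 h; replace with chemical (0.1% DMSO) 48 h; extract medium with MTBE; quantify corticosterone by HPLC-MS/MS; score bidirectionally vs DMSO.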

[18] = CEETOX_H295R_CORTISOL: CeeTox H295R High-throughput Steroidogenesis Assay for Cortisol (AID 2283438); settings: actives raise or lower the signal
Procedure, shortened: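 Cortisol synthesis by H295R cells is measured 48 h after chemical dosing, following a 48 h stimulation with 10 uM forskolin. Hormone is extracted and quantified by HPLC-MS/MS, and activity is fitted bidirectionally against the DMSO control.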

[19] = CEETOX_H295R_DOC: CeeTox H295R High-throughput Steroidogenesis Assay for DOC (AID 2283439); settings: actives raise or lower the signal
Procedure, shortened: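 Steps: seed H295R, adhere overnight; 10 uM forskolin 48 h; replace with chemical medium (0.1% DMSO) 48 h; collect medium, MTBE extraction, HPLC-MS/MS for DOC. Viability then checked by MTT; cytotoxic chemicals diluted until viability ≥70%.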

Measured: AC50

Chain of Fatty acid synthase (Homo sapiens) (P49327 whole entry, looked up): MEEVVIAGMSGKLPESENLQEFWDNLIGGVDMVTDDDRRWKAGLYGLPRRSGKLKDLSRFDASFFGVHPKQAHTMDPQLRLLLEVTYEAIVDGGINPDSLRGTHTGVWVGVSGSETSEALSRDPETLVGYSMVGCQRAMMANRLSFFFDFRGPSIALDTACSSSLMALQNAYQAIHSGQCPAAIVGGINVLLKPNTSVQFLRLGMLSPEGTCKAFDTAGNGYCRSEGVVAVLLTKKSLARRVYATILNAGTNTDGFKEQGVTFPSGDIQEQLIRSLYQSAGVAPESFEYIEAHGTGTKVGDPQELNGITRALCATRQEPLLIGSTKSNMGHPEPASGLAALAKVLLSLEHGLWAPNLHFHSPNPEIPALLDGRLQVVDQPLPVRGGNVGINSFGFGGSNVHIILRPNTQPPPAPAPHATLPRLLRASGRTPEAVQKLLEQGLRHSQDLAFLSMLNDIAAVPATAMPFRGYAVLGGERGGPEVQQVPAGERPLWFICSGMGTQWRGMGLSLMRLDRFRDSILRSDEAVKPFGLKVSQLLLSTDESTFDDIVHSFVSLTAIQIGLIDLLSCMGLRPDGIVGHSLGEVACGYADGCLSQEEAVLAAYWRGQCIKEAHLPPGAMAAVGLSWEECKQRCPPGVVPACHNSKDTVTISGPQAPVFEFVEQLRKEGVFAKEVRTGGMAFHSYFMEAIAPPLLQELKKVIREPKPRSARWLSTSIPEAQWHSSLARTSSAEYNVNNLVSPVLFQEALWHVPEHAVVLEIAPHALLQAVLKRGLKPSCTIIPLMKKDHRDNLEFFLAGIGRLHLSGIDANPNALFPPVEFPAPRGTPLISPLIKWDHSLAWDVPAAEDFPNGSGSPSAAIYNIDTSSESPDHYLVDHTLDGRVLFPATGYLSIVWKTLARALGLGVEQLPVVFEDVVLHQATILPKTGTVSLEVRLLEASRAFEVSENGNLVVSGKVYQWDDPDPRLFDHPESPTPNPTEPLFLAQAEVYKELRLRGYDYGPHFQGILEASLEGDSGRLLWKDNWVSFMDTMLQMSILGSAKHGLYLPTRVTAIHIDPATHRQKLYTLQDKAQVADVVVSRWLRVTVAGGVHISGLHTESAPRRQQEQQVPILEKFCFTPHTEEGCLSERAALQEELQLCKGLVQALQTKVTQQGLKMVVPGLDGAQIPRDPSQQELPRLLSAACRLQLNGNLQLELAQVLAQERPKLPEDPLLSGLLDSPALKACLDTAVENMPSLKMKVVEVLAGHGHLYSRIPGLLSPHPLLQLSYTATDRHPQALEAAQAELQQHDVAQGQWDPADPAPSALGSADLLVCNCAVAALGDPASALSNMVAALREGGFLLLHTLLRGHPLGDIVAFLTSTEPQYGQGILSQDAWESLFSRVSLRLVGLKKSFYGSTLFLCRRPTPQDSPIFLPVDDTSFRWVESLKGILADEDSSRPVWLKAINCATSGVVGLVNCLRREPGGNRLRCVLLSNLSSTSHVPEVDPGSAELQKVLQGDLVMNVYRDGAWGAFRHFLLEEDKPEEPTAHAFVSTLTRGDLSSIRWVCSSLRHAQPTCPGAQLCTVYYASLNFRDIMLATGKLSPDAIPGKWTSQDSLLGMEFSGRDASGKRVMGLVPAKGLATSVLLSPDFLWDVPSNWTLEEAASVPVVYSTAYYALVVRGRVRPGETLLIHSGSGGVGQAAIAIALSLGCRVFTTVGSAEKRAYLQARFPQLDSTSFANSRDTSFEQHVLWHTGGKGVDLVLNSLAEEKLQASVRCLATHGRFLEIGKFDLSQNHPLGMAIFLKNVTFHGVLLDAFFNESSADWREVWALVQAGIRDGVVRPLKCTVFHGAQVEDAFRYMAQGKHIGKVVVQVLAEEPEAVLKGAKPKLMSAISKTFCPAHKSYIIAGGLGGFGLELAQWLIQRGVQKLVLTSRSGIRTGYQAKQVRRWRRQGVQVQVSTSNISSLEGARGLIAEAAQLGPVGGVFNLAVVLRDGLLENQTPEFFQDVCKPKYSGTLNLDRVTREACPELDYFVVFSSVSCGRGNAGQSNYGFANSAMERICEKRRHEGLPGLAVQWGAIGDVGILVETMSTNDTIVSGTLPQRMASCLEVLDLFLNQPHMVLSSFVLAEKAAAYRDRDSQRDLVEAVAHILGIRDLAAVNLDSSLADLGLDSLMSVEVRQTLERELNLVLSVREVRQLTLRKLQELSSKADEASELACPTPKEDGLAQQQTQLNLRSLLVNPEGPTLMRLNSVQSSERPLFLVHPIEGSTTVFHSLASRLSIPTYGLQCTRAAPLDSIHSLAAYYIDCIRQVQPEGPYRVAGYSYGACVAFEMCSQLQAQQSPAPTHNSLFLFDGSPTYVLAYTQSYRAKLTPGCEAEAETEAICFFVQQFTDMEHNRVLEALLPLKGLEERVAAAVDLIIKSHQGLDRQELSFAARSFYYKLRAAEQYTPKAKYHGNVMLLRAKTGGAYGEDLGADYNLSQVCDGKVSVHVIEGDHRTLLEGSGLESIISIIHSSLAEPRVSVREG
Chain of Peroxisome proliferator-activated receptor gamma (Homo sapiens) (P37231 whole entry, looked up, the tested form may be a part): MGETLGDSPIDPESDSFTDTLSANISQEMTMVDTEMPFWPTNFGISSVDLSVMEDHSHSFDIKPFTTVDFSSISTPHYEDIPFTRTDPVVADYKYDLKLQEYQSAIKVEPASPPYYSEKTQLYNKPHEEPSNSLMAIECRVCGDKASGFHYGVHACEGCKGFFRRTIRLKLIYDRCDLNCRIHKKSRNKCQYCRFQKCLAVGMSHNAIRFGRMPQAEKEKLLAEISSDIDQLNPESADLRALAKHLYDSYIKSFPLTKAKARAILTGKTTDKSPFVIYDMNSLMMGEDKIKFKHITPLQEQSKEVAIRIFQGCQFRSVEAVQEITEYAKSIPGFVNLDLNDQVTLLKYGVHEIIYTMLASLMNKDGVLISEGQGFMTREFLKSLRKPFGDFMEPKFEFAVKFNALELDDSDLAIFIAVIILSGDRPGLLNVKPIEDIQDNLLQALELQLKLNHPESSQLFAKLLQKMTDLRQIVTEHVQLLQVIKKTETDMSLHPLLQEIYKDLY
Chain of Retinoic acid receptor RXR-alpha (Homo sapiens) (P19793 whole entry, looked up, the tested form may be a part): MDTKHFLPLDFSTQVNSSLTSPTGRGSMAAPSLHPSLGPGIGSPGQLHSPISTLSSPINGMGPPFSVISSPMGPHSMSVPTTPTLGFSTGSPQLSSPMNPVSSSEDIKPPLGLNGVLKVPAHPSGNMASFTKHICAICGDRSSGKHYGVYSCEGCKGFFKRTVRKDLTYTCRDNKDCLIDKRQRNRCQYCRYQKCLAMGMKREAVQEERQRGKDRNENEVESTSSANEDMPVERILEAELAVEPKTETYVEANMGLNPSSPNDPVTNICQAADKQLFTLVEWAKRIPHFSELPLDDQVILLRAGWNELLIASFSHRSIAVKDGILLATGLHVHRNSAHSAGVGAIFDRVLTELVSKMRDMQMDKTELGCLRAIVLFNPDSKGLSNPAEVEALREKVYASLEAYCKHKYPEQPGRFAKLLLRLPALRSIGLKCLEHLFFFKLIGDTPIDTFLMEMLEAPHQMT

NNC(=O)c1ccncc1
inactive: [1] | [2] | [3] | [4] | [5] | [6] | [7] | [8] | [9] | [10] | [11]

CCOc1ccc2[nH]cc(C(=O)NCc3ccccc3)c(=O)c2n1
inactive: [2] | [3] | [4] | [12] | [14] | [15] | [5] | [6] | [7] | [8] | [9] | [10]
active: [13] 68.1 µM | [11] 79.6 µM

COc1cc(C(C)C)c2c(c1)S(=O)(=O)N(COc1cc(=O)n3cccc(OCCN4CCCCC4)c3n1)C2=O
active: [1] 3.02 µM and 4 µM | [2] 2.9 µM | [6] 20.7 µM | [9] 19.4 µM | [10] 19.4 µM | [11] 23 µM
inactive: [2] | [3] | [4] | [5] | [8]

CC(C)c1nnc2ccc(-c3ocnc3-c3cc(F)ccc3F)cn12
active: [6] 50 µM | [10] 50 µM | [11] 63.6 µM
inactive: [2] | [3] | [4] | [16] | [12] | [13] | [17] | [18] | [19] | [14] | [15] | [5] | [8] | [9]

NC(=O)NN=Cc1ccc([N+](=O)[O-])o1
inactive: [1] | [2] | [3] | [4] | [5] | [8] | [9] | [10] | [11]
active: [6] 50 µM | [7] 0.0722 µM

Cc1ncc([C@@H](CCCCCCc2ccc3c(n2)NCCC3)CC(=O)O)cn1
inactive: [1] | [2] | [3] | [4] | [12] | [14] | [5] | [6] | [7] | [8] | [9] | [10] | [11]
active: [3] 12.4 µM | [15] 12.5 µM

NC(N)=O
inactive: [1] | [2] | [3] | [4] | [5] | [6] | [7] | [8] | [9] | [10] | [11]

OC[C@H]1O[C@@](CO)(O[C@H]2O[C@H](CO)[C@@H](O)[C@H](O)[C@H]2O)[C@@H](O)[C@@H]1O
inactive: [1] | [2] | [3] | [4] | [5] | [6] | [7] | [8] | [9] | [10] | [11]

Cc1nccn1-c1ccc(Sc2cccc(C3(C(N)=O)CCOCC3)c2)cc1
inactive: [2] | [3] | [4] | [5] | [7] | [9]
active: [2] 50 µM | [6] 9.48 µM | [8] 12.3 µM | [10] 8.97 µM | [11] 9.6 µM

O=C(O)c1ccc2c(c1)nc(C(=O)NC1CCN(C3CC3)CC1)n2Cc1cc(-c2ccc(Cl)s2)on1
inactive: [1] | [2] | [3] | [4] | [5] | [6] | [7] | [8] | [9] | [10] | [11]

CC1(C)C(=O)N(Cl)C(=O)N1Cl
inactive: [1] | [2] | [3] | [4] | [5] | [6] | [7] | [8] | [9] | [10] | [11]

COCc1nnc(-c2ccc[n+]([O-])c2)n1-c1c(Cl)c(Cl)cc2[nH]c(=O)c(=O)[nH]c12
inactive: [2] | [3] | [4] | [5] | [6] | [7] | [8] | [9] | [10] | [11]

CCCCCCOC(=O)CC(CC(=O)OCCCCCC)(OC(=O)CCC)C(=O)OCCCCCC
inactive: [1] | [3] | [4] | [5] | [6] | [7] | [8] | [9] | [10] | [11]

Nc1ccn([C@@H]2O[C@H](CO)[C@@H](O)[C@@H]2O)c(=O)n1
inactive: [1] | [2] | [3] | [4] | [16] | [12] | [13] | [17] | [18] | [19] | [15] | [5] | [6] | [7] | [8] | [9] | [10] | [11]

C[C@@H](Oc1ccc(CNC(=O)c2cccnc2Oc2ccc3c(c2)OCO3)c(F)c1)C(=O)O
active: [14] 0.128 µM
inactive: [1] | [2] | [3] | [4] | [16] | [12] | [13] | [17] | [18] | [19] | [15] | [5] | [6] | [7] | [8] | [9] | [10] | [11]

CCn1nc(C)c2c1C(=O)NCC(c1ccc(O)cc1)=N2
active: [2] 21.4 µM | [13] 2.63 µM | [19] 50 µM | [14] 0.185 µM | [15] 1.91 µM | [6] 17.1 µM
inactive: [1] | [2] | [3] | [4] | [16] | [12] | [17] | [18] | [5] | [7] | [8] | [9] | [10] | [11]

— PubChem BioAssay (EPA / NIEHS)
